Data: PubChem BioAssay (NCATS)
Records with an inconclusive call do not appear.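 How the source made its calls, unless noted: active means compounds whose dose series gives a full or clear partial fitted curve of increased nuclear translocation; inconclusive means weak partial curve or effect only at the top dose; inactive means no dose-dependent translocation response.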

Test system: not listed separately
Assay: Stat Signaling Pathway (AID 446; active means well fitted curve in either direction with a large enough effect, not every such curve was filed as active;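 further: ME-180 cervical cancer cells given 40 pM IL-6 alongside compound; SIE-controlled beta-lactamase reporter measured as 460/530 nm FRET emission ratio; on the % scale 0 is the no-effect control and ±100 the full control effect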)
Conditions: ME-180 (cervical carcinoma) SIE beta-lactamase reporter, IL-6 stimulated, 5 h; at 17.2 µM (top of the series) unless noted
In short: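 Normalization used AC90 stimulation (300 pM IL-6) and AC90 inhibition (125 nM pan-JAK inhibitor at 40 pM IL-6). The underlying signal is SIE-driven beta-lactamase in ME-180 cells after 5 h IL-6 exposure with compound.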

activity, negative = inhibition, inactive:
O=C(NCCOCCOCCNC(=O)c1cccnc1)c1cccnc1 3.22%
CCCOc1ccc(/C(O)=C2/C(=O)C(=O)N(CCCn3ccnc3)C2c2cccs2)cc1 (centres undefined) 6%
O=C(c1nsnc1-c1ccccc1O)N1CCCCC1 -2.4%
CC(=O)Nc1ccc(NCC(O)COc2ccccc2)cc1 (centres undefined) 3.96%
CC1CCc2cc(F)cc3c(O)c(C(=O)Nc4cnccn4)c(=O)n1c23 (centres undefined) 11.1%
O=C(c1ccccc1)n1c(=S)nc2ccccn21 -3.1%
Cc1cc(=O)oc(C)c1C(=O)NC12CC3CC(CC(C3)C1)C2 1.82%
S=C(N=Nc1ccccc1)NNc1ccccc1 -0.775%
COc1ccc(C(=O)N2CCC(N3CCN(c4ccccc4)CC3)CC2)cc1OC -1.54%
CC(=O)c1cccc(N=C2NC(=O)C(CO)(CO)S2)c1 4.42%
COc1cccc(NC(=O)CSC2=C(C#N)C(c3ccco3)C3=C(CCCC3=O)N2)c1 (centres undefined) -7.07%
CCCCCOC(=O)C(C)c1c(C)[nH]c(=S)[nH]c1=O (centres undefined) -4.24%
Cn1c(O)c(C=Nc2ccc(Cc3ccncc3)cc2)c(=O)n(C)c1=O -1.74%
CN=C1c2cc3c(Br)c(OC)ccc3n2CCN1C 6.11%
CN(C)S(=O)(=O)Nc1ccc(NS(=O)(=O)N(C)C)c(S(=O)(=O)c2ccccc2)c1 21.4%
CCOC(=O)NC(Nc1cc(C)on1)(C(F)(F)F)C(F)(F)F 12.3%
CC1(C)Cc2c(c(-c3ccccc3)nc3[nH][nH]c(=O)c23)CO1 12.3%
CCCCc1nc(N2CCOCC2)c(C#N)c2c1CCCC2 -8.28%
c1ccc(-c2nnc3sc(Cc4cccs4)nn23)cc1 16.7%
COC(=O)c1cc(Br)c(=O)n(-c2nccs2)c1 2.73%
COc1ccc(N2C(=O)C3C(C2=O)C2C=CC3C23CC3)c(OC)c1 (centres undefined) 0.0769%
CCCOc1cccc(C2C(C(=O)c3ccc(C)o3)=C(O)C(=O)N2CCCN(C)C)c1 (centres undefined) 5.19%
O=C(NCCO)c1cccc2c1C(=O)c1ccccc1-2 10.7%
Cn1c(OCc2ccc3c(c2)OCO3)nc2c1c(=O)n(Cc1cccc(Cl)c1)c(=O)n2C -6.64%

Target: Glucocorticoid receptor (Homo sapiens) (UniProt P04150)
Assay: GR-GFP Redistribution (AID 450); further: potency means the concentration at half of the fitted maximal effect
Conditions: U2OS GR-GFP nuclear translocation, laser cytometry, 2 h; series mostly up to 20.6 µM

Chain of Glucocorticoid receptor (Homo sapiens) (P04150 whole entry, looked up): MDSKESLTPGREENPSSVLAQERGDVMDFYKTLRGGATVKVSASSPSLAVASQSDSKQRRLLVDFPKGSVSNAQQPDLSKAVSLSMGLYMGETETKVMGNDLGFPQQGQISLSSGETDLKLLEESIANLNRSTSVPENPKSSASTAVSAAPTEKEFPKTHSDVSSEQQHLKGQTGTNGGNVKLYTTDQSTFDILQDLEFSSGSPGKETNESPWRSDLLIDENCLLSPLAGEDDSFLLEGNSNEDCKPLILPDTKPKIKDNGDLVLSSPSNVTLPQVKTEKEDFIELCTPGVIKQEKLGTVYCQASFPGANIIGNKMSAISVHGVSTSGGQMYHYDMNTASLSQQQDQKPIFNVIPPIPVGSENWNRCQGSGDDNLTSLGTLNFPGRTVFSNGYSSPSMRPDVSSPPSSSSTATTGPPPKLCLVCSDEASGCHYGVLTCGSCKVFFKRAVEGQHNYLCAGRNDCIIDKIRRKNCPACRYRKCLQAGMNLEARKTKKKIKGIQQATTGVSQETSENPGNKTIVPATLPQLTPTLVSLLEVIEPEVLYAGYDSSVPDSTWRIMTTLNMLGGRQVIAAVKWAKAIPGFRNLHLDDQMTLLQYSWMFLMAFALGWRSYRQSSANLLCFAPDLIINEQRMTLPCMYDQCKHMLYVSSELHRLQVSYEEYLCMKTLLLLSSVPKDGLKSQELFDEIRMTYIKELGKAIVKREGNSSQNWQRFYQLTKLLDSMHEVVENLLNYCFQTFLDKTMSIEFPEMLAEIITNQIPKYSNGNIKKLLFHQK

Potency, inactive:
COCCN(C(=O)Nc1ccccc1)c1ccccc1C > 20.6 µM
Oc1ccc2ccccc2c1/C=N/n1cnnc1 > 20.6 µM
Cn1c(=O)c2c(nc(NCC(O)CO)n2CCc2ccccc2)n(C)c1=O (centres undefined) > 20.6 µM
CC1=C(C(=O)Nc2ccccc2)C(c2ccncc2)C(C#N)=C(SCC(=O)NC(C)C)N1 (centres undefined) > 20.6 µM
C=C(C)C1Cc2c(C)nn(-c3nc(C)cc(C)n3)c2C1 (centres undefined) > 20.6 µM
Cc1[nH]nc2c1C(CCc1ccccc1)C(C#N)=C(N)O2 (centres undefined) > 20.6 µM
COCCN(CCOC)C(=O)C12CCC(C)(C(=O)C1)C2(C)C (centres undefined) > 20.6 µM
COc1ccc(C2CC(=O)C(C=NCCN3CCOCC3)=C(O)C2)cc1 (centres undefined) > 20.6 µM
CN1CCN(c2nc(C(N)=O)cc(-c3ccccc3)n2)CC1 > 20.6 µM
COc1cccc(COc2nc3c(c(=O)n(C)c(=O)n3C)n2C)c1 > 20.6 µM
COc1ccccc1N(O)C1CC(=O)N(c2ccc(F)cc2)C1=O (centres undefined) > 20.6 µM
O=C(Nc1ccccc1)c1cc(N2CCOCC2)nc2ccccc12 > 20.6 µM
COc1ccc(Cn2c(O)cc(=O)[nH]c2=O)cc1 > 20.6 µM
COC(=O)C(NC(=O)c1ccco1)(Nc1ccc(Br)cn1)C(F)(F)F (centres undefined) > 20.6 µM
CC(=O)Nc1ccc(Oc2ccc3nc(C)[nH]c3c2)cc1 > 20.6 µM
CC(C)C(C(=O)Nc1ncn[nH]1)N1C(=O)c2ccccc2C1=O (centres undefined) > 20.6 µM
O=C(NCCOCCOCCNC(=O)c1cccnc1)c1cccnc1 > 20.6 µM
CCCOc1ccc(/C(O)=C2/C(=O)C(=O)N(CCCn3ccnc3)C2c2cccs2)cc1 (centres undefined) > 20.6 µM
O=C(c1nsnc1-c1ccccc1O)N1CCCCC1 > 20.6 µM
CC(=O)Nc1ccc(NCC(O)COc2ccccc2)cc1 (centres undefined) > 20.6 µM
CC1CCc2cc(F)cc3c(O)c(C(=O)Nc4cnccn4)c(=O)n1c23 (centres undefined) > 20.6 µM
O=C(c1ccccc1)n1c(=S)nc2ccccn21 > 20.6 µM
Cc1cc(=O)oc(C)c1C(=O)NC12CC3CC(CC(C3)C1)C2 > 20.6 µM
S=C(N=Nc1ccccc1)NNc1ccccc1 > 20.6 µM
COc1ccc(C(=O)N2CCC(N3CCN(c4ccccc4)CC3)CC2)cc1OC > 20.6 µM
CC(=O)c1cccc(N=C2NC(=O)C(CO)(CO)S2)c1 > 20.6 µM
COc1cccc(NC(=O)CSC2=C(C#N)C(c3ccco3)C3=C(CCCC3=O)N2)c1 (centres undefined) > 20.6 µM
CCCCCOC(=O)C(C)c1c(C)[nH]c(=S)[nH]c1=O (centres undefined) > 20.6 µM
Cn1c(O)c(C=Nc2ccc(Cc3ccncc3)cc2)c(=O)n(C)c1=O > 20.6 µM
CN=C1c2cc3c(Br)c(OC)ccc3n2CCN1C > 20.6 µM
CN(C)S(=O)(=O)Nc1ccc(NS(=O)(=O)N(C)C)c(S(=O)(=O)c2ccccc2)c1 > 20.6 µM
CCOC(=O)NC(Nc1cc(C)on1)(C(F)(F)F)C(F)(F)F > 20.6 µM
CC1(C)Cc2c(c(-c3ccccc3)nc3[nH][nH]c(=O)c23)CO1 > 20.6 µM
CCCCc1nc(N2CCOCC2)c(C#N)c2c1CCCC2 > 20.6 µM
c1ccc(-c2nnc3sc(Cc4cccs4)nn23)cc1 > 20.6 µM
COC(=O)c1cc(Br)c(=O)n(-c2nccs2)c1 > 20.6 µM
COc1ccc(N2C(=O)C3C(C2=O)C2C=CC3C23CC3)c(OC)c1 (centres undefined) > 20.6 µM
CCCOc1cccc(C2C(C(=O)c3ccc(C)o3)=C(O)C(=O)N2CCCN(C)C)c1 (centres undefined) > 20.6 µM
O=C(NCCO)c1cccc2c1C(=O)c1ccccc1-2 > 20.6 µM
Cn1c(OCc2ccc3c(c2)OCO3)nc2c1c(=O)n(Cc1cccc(Cl)c1)c(=O)n2C > 20.6 µM
